Source: PubChem BioAssay
Active and inactive are the calls of the source.

How the values were obtained:
[1] = compounds binding Alexa647 anti-His antibody – biochemical, small-molecule microarray, 635 nm fluorescence, artefact control for SMM control protein annotation, primary screen (AID 1128); settings: higher = more signal;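 note: score merges feature fluorescence with signal-to-noise for each printed compound spot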
[2] = tested on: Human papillomavirus type 1a E7 protein (residues 1-88); assay: HPV1a E7 small-molecule binders, primary screen, biochemical, small-molecule microarray, residues 1-88, 635 nm (AID 1129); settings: small-molecule microarray binding, fluorescence 635 nm; higher = more signal
[3] = target: Focal adhesion kinase 1 (Homo sapiens) (UniProt Q05397); assay: PTK2 protein binding on printed compound slides – biochemical, small-molecule microarray, 635/667 nm fluorescence, BSA, DTT, primary screen (AID 1130); settings: 635 nm fluorescence, higher = more signal;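 note: composite of spot emission at 667 nm and signal to noise over triplicate slides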
[4] = tested on: Fibrinogen (Alexa647-labelled); assay: Alexa647-fibrinogen binding to printed small molecules – biochemical, small-molecule microarray, 635/667 nm fluorescence, artefact control for SMM control-protein annotation, profiling panel (AID 1131); settings: fibrinogen-A647 binding fluorescence, higher = more signal;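 note: z-score merges 667 nm fluorescence with per-spot signal-to-noise over triplicate slides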
[5] = target: Follistatin (Homo sapiens) (UniProt P19883); assay: FST protein binding to printed compounds – biochemical, small-molecule microarray, 635/667 nm fluorescence, primary screen (AID 1132); settings: 635 nm fluorescence, higher = more signal
[6] = target: Fibroblast growth factor 2 (Homo sapiens) (UniProt P09038); assay: basic fibroblast growth factor binding to printed compounds – biochemical, small-molecule microarray, 635/667 nm fluorescence, primary screen (AID 1133); settings: FGF2, fluorescence 635/667, higher = more signal
[7] = JC-1 mitochondrial potential readout, lung cancer cells – cell-based, A549, JC-1 fluorescence, basal, 24 h, 100 nL, profiling panel (AID 1138); settings: higher = more signal;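 note: A549 lung adenocarcinoma cells under basal conditions with no added stimulus; test concentration not given here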
Lefty1 = Lefty1 protein binding to printed compounds – biochemical, small-molecule microarray, 635/667 nm fluorescence, primary screen (AID 1139); settings: fluorescence 635/667, higher = more signal
[8] = tested on: wheat germ agglutinin (Triticum aestivum), Alexa647-labelled; assay: Alexa647-WGA lectin binding to printed small molecules – biochemical, small-molecule microarray, 635/667 nm fluorescence, artefact control for SMM control-protein annotation, profiling panel (AID 1140); settings: WGA-A647 binding, 635 nm fluorescence, higher = more signal;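 note: score merges 667 nm feature emission with signal to noise over triplicate slides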
[9] = target: Luciferin 4-monooxygenase (Photinus pyralis) (UniProt P08659); assay: inhibition of purified Photinus pyralis luciferase – biochemical, luminescence, purified enzyme, 2006 set, primary screen (AID 1141); settings: purified firefly luciferase, SteadyGlo luminescence, 30 min; higher = more signal, called active from +8 up or from −8 down;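 note: cell-free assay with purified firefly luciferase at 100 ng per well in PBS; test concentration not given here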
Luciferin 4-monooxygenase (Photinus pyralis), sequence (P08659 whole entry, looked up): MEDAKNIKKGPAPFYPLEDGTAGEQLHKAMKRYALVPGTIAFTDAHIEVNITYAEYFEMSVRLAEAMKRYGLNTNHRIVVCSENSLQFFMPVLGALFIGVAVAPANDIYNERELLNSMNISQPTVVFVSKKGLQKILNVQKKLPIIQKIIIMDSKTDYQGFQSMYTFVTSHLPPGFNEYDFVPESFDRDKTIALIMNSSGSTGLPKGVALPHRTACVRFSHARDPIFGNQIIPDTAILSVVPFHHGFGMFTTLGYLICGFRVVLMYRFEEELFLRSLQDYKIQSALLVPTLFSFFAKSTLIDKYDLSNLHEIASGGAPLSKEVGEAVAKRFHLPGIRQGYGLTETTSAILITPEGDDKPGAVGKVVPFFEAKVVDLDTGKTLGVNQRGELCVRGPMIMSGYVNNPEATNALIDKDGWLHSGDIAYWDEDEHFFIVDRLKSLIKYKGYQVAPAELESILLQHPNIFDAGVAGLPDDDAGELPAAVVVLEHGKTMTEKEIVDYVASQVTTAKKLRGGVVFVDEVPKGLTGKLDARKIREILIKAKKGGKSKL

Fibroblast growth factor 2 (Homo sapiens), sequence (P09038 whole entry, looked up): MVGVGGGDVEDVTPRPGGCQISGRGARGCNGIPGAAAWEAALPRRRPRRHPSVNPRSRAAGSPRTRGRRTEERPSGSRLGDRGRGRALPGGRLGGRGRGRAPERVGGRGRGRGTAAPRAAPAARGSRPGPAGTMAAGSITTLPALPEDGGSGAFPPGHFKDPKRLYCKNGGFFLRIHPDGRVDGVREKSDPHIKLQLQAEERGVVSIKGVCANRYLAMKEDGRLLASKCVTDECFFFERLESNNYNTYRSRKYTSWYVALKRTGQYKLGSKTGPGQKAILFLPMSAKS
Focal adhesion kinase 1 (Homo sapiens), sequence (Q05397 whole entry, looked up): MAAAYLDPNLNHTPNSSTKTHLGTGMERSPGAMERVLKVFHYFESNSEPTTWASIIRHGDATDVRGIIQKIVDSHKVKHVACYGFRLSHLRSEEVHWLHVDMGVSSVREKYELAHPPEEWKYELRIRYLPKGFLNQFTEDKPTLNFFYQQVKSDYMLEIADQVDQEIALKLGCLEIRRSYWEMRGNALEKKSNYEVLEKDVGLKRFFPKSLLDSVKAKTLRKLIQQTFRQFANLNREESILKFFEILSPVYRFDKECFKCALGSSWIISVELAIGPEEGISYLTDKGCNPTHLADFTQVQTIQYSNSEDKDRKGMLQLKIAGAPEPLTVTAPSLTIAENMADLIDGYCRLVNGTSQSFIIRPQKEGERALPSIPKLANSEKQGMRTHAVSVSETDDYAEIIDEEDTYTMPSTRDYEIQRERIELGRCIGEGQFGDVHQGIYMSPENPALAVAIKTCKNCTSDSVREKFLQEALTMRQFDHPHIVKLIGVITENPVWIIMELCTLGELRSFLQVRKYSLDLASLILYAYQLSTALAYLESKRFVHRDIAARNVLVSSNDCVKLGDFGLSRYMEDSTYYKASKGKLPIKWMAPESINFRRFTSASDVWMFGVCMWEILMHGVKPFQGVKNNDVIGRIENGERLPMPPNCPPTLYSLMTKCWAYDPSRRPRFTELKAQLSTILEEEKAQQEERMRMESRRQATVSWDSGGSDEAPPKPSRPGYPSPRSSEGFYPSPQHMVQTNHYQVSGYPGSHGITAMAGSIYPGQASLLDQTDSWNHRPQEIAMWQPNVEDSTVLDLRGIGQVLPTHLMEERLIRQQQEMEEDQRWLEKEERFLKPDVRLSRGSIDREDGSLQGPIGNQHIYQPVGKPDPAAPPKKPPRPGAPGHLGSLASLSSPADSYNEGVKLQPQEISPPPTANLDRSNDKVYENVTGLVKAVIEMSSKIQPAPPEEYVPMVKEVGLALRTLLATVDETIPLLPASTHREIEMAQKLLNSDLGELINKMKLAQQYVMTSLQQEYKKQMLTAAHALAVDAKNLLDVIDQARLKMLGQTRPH
Follistatin (Homo sapiens), sequence (P19883 whole entry, looked up): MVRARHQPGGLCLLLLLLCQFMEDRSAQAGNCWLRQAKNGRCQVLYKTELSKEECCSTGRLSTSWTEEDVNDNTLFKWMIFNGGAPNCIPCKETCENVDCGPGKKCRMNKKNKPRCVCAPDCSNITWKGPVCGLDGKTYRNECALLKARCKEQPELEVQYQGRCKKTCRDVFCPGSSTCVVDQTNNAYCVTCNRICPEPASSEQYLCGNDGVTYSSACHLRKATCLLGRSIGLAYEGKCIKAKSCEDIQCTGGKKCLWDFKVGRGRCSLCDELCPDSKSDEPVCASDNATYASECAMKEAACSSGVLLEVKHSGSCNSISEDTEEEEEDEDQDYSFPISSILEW

| SMILES | composite z-score [1] | composite z-score [2] | composite z-score [3] | composite z-score [4] | composite z-score [5] | composite z-score [6] | z-score [7] | composite z-score (Lefty1) | composite z-score [8] | z-score [9] |
| --- | --- | --- | --- | --- | --- | --- | --- | --- | --- | --- |
| CCCCC(CC)C(O)C1C=CC2C(=O)N(c3ccccc3)C(=O)C2N1Nc1ccc([N+](=O)[O-])cc1 (stereo not given) | 1.48 | 1.23 | 0.623 | 1.04 | 1.21 | 0.456 | -1.19 | 0.39 | 1.02 | 0.262 (inactive) |
| COc1ccc([Si](C)(C)[C@H]2[C@H](CCn3cc([C@H](O)c4ccccc4)nn3)O[C@@]3(C(=O)N(Cc4ccc(N5CCOC5=O)cc4)c4ccccc43)[C@@H]2C)cc1 | -0.194 | -0.993 | -0.775 | -0.231 | -0.988 | -0.785 | 1.26 | -0.919 | -0.0383 | -0.278 (inactive) |
| COC(=O)[C@@]1(Cc2ccc(OC)cc2)[C@H]2c3cc(C(=O)N(C)C)n(CCc4c[nH]c5ccc(O)cc45)c3C[C@H]2CN1C(=O)c1ccccc1 | 0.548 | 1.21 | 1.36 | 0.979 | 1.01 | -0.218 | 0.74 | -0.737 | 1.28 | 1.18 (inactive) |
| CC1CC/C=C\[C@H]2OC34C=CCN(C(C)C)C(=O)[C@H]3N(CCCCCO)C(=O)[C@@H]4C2C(=O)O1 (stereo not given in full) | -1.07 | -1.71 | -0.6 | -1.29 | -0.985 | -1.17 | 1.68 | -1.42 | -0.892 | -1.39 (inactive) |
| CCN(CC)c1ccc(N2CC=CC34O[C@@H]5/C=C\CCC(C)OC(=O)C5[C@H]3C(=O)N(CCO)[C@@H]4C2=O)cc1 (stereo not given in full) | 2.08 | -0.204 | 0.235 | -1.45 | -0.69 | -0.734 | 0.431 | -0.171 | 0.144 | -0.801 (inactive) |
| C=C(C(=O)CC[C@H](OC(C)=O)c1cccc(OCCO)c1)C(C)C | -0.734 | -1.35 | -0.311 | -0.0681 | -0.791 | -0.883 | -0.6 | -0.638 | 0.335 | -0.0654 (inactive) |
| CC(C)(C)N1CC=CC23O[C@@H]4C=CCOC(=O)[C@@H]4[C@H]2C(=O)N(CCCO)[C@@H]3C1=O (stereo not given in full) | -1.08 | -1.21 | -0.595 | -1.79 | -1.79 | -1.28 | -0.908 | -1.34 | -1.13 | -0.11 (inactive) |
| Cc1ccc(S[C@]2(C(=O)O)CC(=O)N(Cc3ccccc3Cl)[C@@H]2c2ccc(CO)cc2)cc1 | -0.24 | -0.558 | -0.299 | -0.271 | -0.83 | -0.26 | -0.939 | -1.26 | 0.478 | -0.999 (inactive) |
| COc1ccc([Si](C)(C)[C@H]2[C@H](CCn3cc([C@H](O)c4ccccc4)nn3)O[C@@]3(C(=O)N(Cc4cccc(N5C(=O)c6cccc7cccc5c67)c4)c4ccccc43)[C@@H]2C)cc1 | -0.953 | -0.859 | -0.435 | -0.678 | -1.64 | -1.03 | 0.647 | -1.36 | -0.76 | 0.119 (inactive) |
| COCCCNC(=O)[C@@]1(Sc2ccc(C)cc2)CC(=O)N(Cc2cc(C(F)(F)F)cc(C(F)(F)F)c2)[C@@H]1c1ccc(CO)cc1 | 1.79 | 0.566 | 0.813 | 0.248 | 1.06 | 0.686 | 0.727 | 1.25 | -0.271 | -0.363 (inactive) |
| COCCOC(=O)N1C(=O)[C@@]2(c3cc(C#CC4(O)CCCCCC4)ccc31)[C@H](c1ccccc1OCCO)N1[C@H](c3ccccc3)[C@H](c3ccccc3)OC(=O)[C@H]1[C@@H]2C(N)=O | 1.47 | 1.18 | 0.639 | 0.872 | 1.41 | 1.51 | -1.68 | 1.56 | 1.02 | -0.927 (inactive) |
| COCCCNC(=O)[C@@]1(Sc2ccc(C)cc2)CC(=O)N(C2Cc3ccccc3C2)[C@@H]1c1ccc(CO)cc1I | -0.961 | -1.01 | -1.01 | -1.07 | -1.01 | -1.19 | 0.314 | -1.68 | -0.0708 | 0.553 (inactive) |
| COCCOC(=O)N1C(=O)[C@@]2(c3ccccc31)[C@H](c1ccc(OCCO)cc1)N1[C@H](c3ccccc3)[C@H](c3ccccc3)OC(=O)[C@H]1[C@@H]2C(=O)Nc1nc2ccccc2s1 | 1.6 | 1.2 | 0.72 | 0.942 | 1.24 | 1.05 | -2.22 | 0.518 | 0.433 | -2.98 (inactive) |
| CC=CC(O)C1C=CC2C(=O)N(c3ccccc3)C(=O)C2N1Nc1ccccc1 (stereo not given) | 2.25 | 1.25 | 0.981 | 0.915 | 1.2 | 0.915 | 0.714 | 0.493 | 1.15 | -2.22 (inactive) |
| COc1ccc(C(O)C2C=CC3C(=O)N(C)C(=O)C3N2N2CCCCC2)cc1 (stereo not given) | 2.56 | 1.23 | 0.656 | 0.96 | 0.299 | -0.19 | 0.406 | -0.523 | 1.29 | -1.08 (inactive) |
| NCCCCCCNC(=O)[C@@H]1C[C@@H]2C(=O)N3CCC[C@H]3C(=O)N2[C@@H]1c1ccc(O)cc1 | 0.508 | 1.18 | 0.439 | 0.578 | 1.41 | 1.29 | 0.37 | 1.25 | 0.636 | -0.284 (inactive) |
